Sampled rows, rich in hits. Any-hit rate of the full collection: about 4.2%.
NALP1 inh: NALP1 inflammasome inhibitors in reconstituted yeast, colorimetric, S. cerevisiae, triplicate retest; 0.61% of 280,000 active; S. cerevisiae NALP1/ASC/caspase-1 growth, X-gal OD620, 72 h; inhibition, % at 10 µM; in the data active means inhibition mostly above about 24%, no sharp cut-off; inactive means mostly below about 32%
tim23-1 inh: growth inhibitors of tim23-1 mutant yeast, primary screen, luminescence, uHTS | S. cerevisiae tim23-1 growth, BacTiter-Glo luminescence, 24 h | inhibition, % at 20 µM | 1.3% of 330,000 active;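 active means growth inhibition of the mutant yeast at or above 50%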;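 further: temperature-sensitive mutant grown at 25 °C; plate controls were DMSO-treated mutant yeast for no effect and medium wells lacking yeast for full effect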
PfHsp90 set2: growth inhibition of PfHsp90-expressing yeast, primary screen, antimalarial PfHsp90 inhibitor project, S. cerevisiae, BacTiter-Glo luminescence, single point, set 2; BacTiter-Glo ATP, 48 h; yeast lacking PDR1 and PDR3 efflux regulators; inhibition, % at 9.4 µM; 0.32% of 310,000 active;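 active means every replicate shows inhibition above about 80%, whatever the replicate mean, limit read from the data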;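 further: 0% = DMSO neutral controls and 100% = 20 µM radicicol positive controls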
tim10-1 inh: growth inhibitors of tim10-1 mutant yeast, primary screen, luminescence, uHTS; 2.2% of 330,000 active; S. cerevisiae tim10-1 ts strain growth, BacTiter-Glo, 24 h; AID 463190, 2010; inhibition, % at 20 µM;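 active means inhibition of at least 40%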;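 further: mutant grown at 25 °C; 0% = DMSO wells with yeast and 100% = wells holding no yeast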
TIM10 inh: growth inhibitors of isogenic TIM10 control yeast, primary screen, counter-screen for tim10-1 yeast inhibitor project, luminescence, uHTS. inhibition, % at 10 µM. 1.4% of 330,000 active. AID 463195, 2010. S. cerevisiae TIM10 strain growth, BacTiter-Glo luminescence, 24 h;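 active means inhibition of 40% or more at the single tested concentration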;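 further: wild-type TIM10 isogenic control strain grown at permissive 25 °C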
NLRP3 yeast inh: NALP3 inflammasome inhibitors in reconstituted yeast, primary screen, luminescence, uHTS; Yeast reconstituted NLRP3/ASC/caspase-1, beta-gal luminescence, 24 h; inhibition, % at 10 µM; 0.39% of 330,000 active; AID 2825, 2010;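 active means inhibition of 50% or more; inactive means inhibition below 50%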;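 further: plate controls were induced DMSO wells for no effect and uninduced yeast grown without galactose for full effect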
tim10 confirm: growth inhibitors of wild-type TIM10 yeast, confirmation, counter-screen for tim10-1 synthetic lethality project, single concentration, luminescence, S. cerevisiae | shares compounds with TIM10 inh | S. cerevisiae tim10 strain growth, BacTiter-Glo luminescence, 24 h | inhibition, % at 10 µM | 63% of 4,600 active | AID 463215, 2010;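 active means inhibition of yeast growth at or above a set limit in either of two replicates at 10 µM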;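 further: this counterscreen used the strain with wild-type TIM10; 0% = yeast with DMSO and 100% = medium wells lacking yeast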
Numbers without * were called inactive.

Results for CCOC(=O)N1CCN(S(=O)(=O)c2ccc3[nH]c(=O)oc3c2)CC1 ?
NALP1 inh: -1; tim23-1 inh: 0; PfHsp90 set2: 23; tim10-1 inh: -4; TIM10 inh: 6; NLRP3 yeast inh: 12

Results for COc1ccc(C(=O)NCC(=O)Nc2ccc(F)cc2)cc1OC ?
NALP1 inh: 7; tim23-1 inh: -2; PfHsp90 set2: -9; tim10-1 inh: -6; TIM10 inh: 50*; NLRP3 yeast inh: 0; tim10 confirm: -3

What do the screens show for `CCCNC(=O)Nc1nc2ccccc2s1`?
tim23-1 inh: 21; PfHsp90 set2: -36; tim10-1 inh: 2; TIM10 inh: -5; NLRP3 yeast inh: 10

Results for CC(Nc1nc(-c2ccccc2F)nc2ccccc12)c1ccccc1 (stereo not given) ?
NALP1 inh: 2; tim23-1 inh: 41; PfHsp90 set2: 11; tim10-1 inh: 37; TIM10 inh: 37; NLRP3 yeast inh: 12

Results for CN(c1ccccc1)S(=O)(=O)c1ccc2c(c1)oc(=O)n2C ?
NALP1 inh: 12; tim23-1 inh: 0; PfHsp90 set2: 1; tim10-1 inh: -1; TIM10 inh: -10; NLRP3 yeast inh: 34

Results for O=S(=O)(Nc1cc(Cl)ccc1N1CCCCC1)c1cccs1 ?
NALP1 inh: 12; tim23-1 inh: 33; PfHsp90 set2: 32; tim10-1 inh: 37; TIM10 inh: 40*; NLRP3 yeast inh: 0; tim10 confirm: 20

How did COc1cccc(-c2ccc(SCC(=O)c3ccccc3)nn2)c1 do in these assays?
NALP1 inh: -4; tim23-1 inh: 12; PfHsp90 set2: -108; tim10-1 inh: 23; TIM10 inh: 42*; NLRP3 yeast inh: -59; tim10 confirm: 42*

How did COc1cccc(CNC(=O)c2ccccc2NC(=O)C2=C(C)OCCS2)c1 do in these assays?
NALP1 inh: 9; tim23-1 inh: 17; PfHsp90 set2: -4; tim10-1 inh: 18; TIM10 inh: 9; NLRP3 yeast inh: 12

Results for COc1ccc(-c2nn(-c3ccccc3)cc2C(=O)Nc2nccs2)cc1 ?
NALP1 inh: 17; tim23-1 inh: 45; PfHsp90 set2: -25; tim10-1 inh: 36; TIM10 inh: 43*; NLRP3 yeast inh: 16; tim10 confirm: 30

How did CCOc1ccc(C(=O)CCC(=O)N2CCN(c3ccc(O)cc3)CC2)cc1 do in these assays?
tim23-1 inh: 3; PfHsp90 set2: 6; tim10-1 inh: 5; TIM10 inh: -3; NLRP3 yeast inh: 11

How did Nc1nc2ccccc2n1/N=C/c1ccc(Br)cc1 do in these assays?
NALP1 inh: -7; tim23-1 inh: 36; PfHsp90 set2: 3; tim10-1 inh: 19; TIM10 inh: 44*; NLRP3 yeast inh: 18; tim10 confirm: 30

What do the screens show for `NC(=S)N/N=C/c1ccccc1`?
NALP1 inh: 16; tim23-1 inh: -4; PfHsp90 set2: -4; tim10-1 inh: -6; TIM10 inh: 3; NLRP3 yeast inh: 1

What do the screens show for `CC(C)COP(=O)(OCC(C)C)C(Nc1ccccc1)c1ccccc1` (stereo not given)?
NALP1 inh: 7; tim23-1 inh: 38; PfHsp90 set2: -27; tim10-1 inh: 32; TIM10 inh: 41*; NLRP3 yeast inh: -6; tim10 confirm: 34*

How did Cc1ccc(Cl)cc1NC(=S)N1CCC(c2ccccc2)C1 (stereo not given) do in these assays?
NALP1 inh: -8; tim23-1 inh: 14; PfHsp90 set2: 0; tim10-1 inh: 37; TIM10 inh: 52*; NLRP3 yeast inh: 26; tim10 confirm: 37*

Results for Clc1c(CSc2nc3ccccc3o2)nc2ccccn12 ?
NALP1 inh: 8; tim23-1 inh: 19; PfHsp90 set2: 0; tim10-1 inh: 12; TIM10 inh: 43*; NLRP3 yeast inh: 35; tim10 confirm: -26

How did CCOc1cc(/C=C2\SC(=NC)N(C)C2=O)cc(Cl)c1OC(C)=O do in these assays?
NALP1 inh: 23; tim23-1 inh: 20; PfHsp90 set2: -11; tim10-1 inh: 22; TIM10 inh: -16; NLRP3 yeast inh: 7

What do the screens show for `CNc1nc(N)c([N+](=O)[O-])c(Nc2ccccc2OC)n1`?
NALP1 inh: 8; tim23-1 inh: 33; PfHsp90 set2: -5; tim10-1 inh: 27; TIM10 inh: 44*; NLRP3 yeast inh: 31; tim10 confirm: 52*

Results for CC1(C)CC(NC(=O)CCc2nnc(CCCCc3ccccc3)o2)CCO1 (stereo not given) ?
NALP1 inh: -3; tim23-1 inh: -1; PfHsp90 set2: 16; tim10-1 inh: 13; TIM10 inh: 6; NLRP3 yeast inh: -9

What do the screens show for `CC(C)C(c1nnnn1Cc1ccco1)N1CCN(c2nc3ccccc3s2)CC1` (stereo not given)?
NALP1 inh: 7; tim23-1 inh: 21; PfHsp90 set2: 16; tim10-1 inh: 28; TIM10 inh: 45*; NLRP3 yeast inh: 8; tim10 confirm: -25

What do the screens show for `O=C(/C=C/c1ccccc1)NNc1ccc(Cl)cc1`?
NALP1 inh: 7; tim23-1 inh: 8; PfHsp90 set2: 36; tim10-1 inh: -19; TIM10 inh: 44*; NLRP3 yeast inh: 31; tim10 confirm: 48*

Results for Cc1nc(-c2ccccc2)sc1C1(C)CC(c2cccc(F)c2)=NO1 (stereo not given) ?
tim23-1 inh: 18; PfHsp90 set2: 4; tim10-1 inh: -9; TIM10 inh: -8; NLRP3 yeast inh: 12

How did CC(=O)C(Sc1nc(NC(C)(C)C)nc(N(C)C)n1)C(C)=O do in these assays?
NALP1 inh: -12; tim23-1 inh: 27; PfHsp90 set2: 18; tim10-1 inh: 29; TIM10 inh: 44*; NLRP3 yeast inh: 16; tim10 confirm: 12

What do the screens show for `O=C(CCSc1nc(-c2ccco2)cc(C(F)(F)F)n1)N1CCN(c2ccccn2)CC1`?
NALP1 inh: 29; tim23-1 inh: 33; PfHsp90 set2: -2; tim10-1 inh: 36; TIM10 inh: 40*; NLRP3 yeast inh: 13; tim10 confirm: 32*

Results for Cc1c(-n2c(O)c(C3=c4ccccc4=NC3=O)sc2=O)c(=O)n(-c2ccccc2)n1C ?
NALP1 inh: 1; tim23-1 inh: -13; PfHsp90 set2: -10; tim10-1 inh: -7; TIM10 inh: -1; NLRP3 yeast inh: 6

Bioassay records from PubChem.
